# Several values for one entry are separate records, joined by “and”; a condition that tells them apart may be missing. Equal values may be shown once. Inconclusive results are not listed. Where a call stands in place of a potency, no number is given. Some compounds were tested as several samples or in several runs, with calls that do not always agree. Activity calls are given as the source filed them. Unless noted, calls come from the whole dose curve; as a rule, active = well fitted curve in the direction sought with a large enough effect in the repeat runs; inconclusive = weak or mixed curves; inactive = no such curve, though single readings can be large; an effect the other way counts as inactive or inconclusive.
# Tests used:
# [1] = biological target: Aryl hydrocarbon receptor (Homo sapiens) (UniProt P35869); test: qHTS assay to identify small molecule that activate the aryl hydrocarbon receptor (AhR) signaling pathway (AID 743085); note: nearly all actives have a fitted effect of over 15% in size; note: potency is the fitted concentration of half-maximal effect;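 for activation: HG2L7.5c1 human HepG2 liver cells with stably integrated DRE-driven firefly reporter; series mostly up to about 70 µM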
# Chain of Aryl hydrocarbon receptor (Homo sapiens) (P35869 whole entry, looked up): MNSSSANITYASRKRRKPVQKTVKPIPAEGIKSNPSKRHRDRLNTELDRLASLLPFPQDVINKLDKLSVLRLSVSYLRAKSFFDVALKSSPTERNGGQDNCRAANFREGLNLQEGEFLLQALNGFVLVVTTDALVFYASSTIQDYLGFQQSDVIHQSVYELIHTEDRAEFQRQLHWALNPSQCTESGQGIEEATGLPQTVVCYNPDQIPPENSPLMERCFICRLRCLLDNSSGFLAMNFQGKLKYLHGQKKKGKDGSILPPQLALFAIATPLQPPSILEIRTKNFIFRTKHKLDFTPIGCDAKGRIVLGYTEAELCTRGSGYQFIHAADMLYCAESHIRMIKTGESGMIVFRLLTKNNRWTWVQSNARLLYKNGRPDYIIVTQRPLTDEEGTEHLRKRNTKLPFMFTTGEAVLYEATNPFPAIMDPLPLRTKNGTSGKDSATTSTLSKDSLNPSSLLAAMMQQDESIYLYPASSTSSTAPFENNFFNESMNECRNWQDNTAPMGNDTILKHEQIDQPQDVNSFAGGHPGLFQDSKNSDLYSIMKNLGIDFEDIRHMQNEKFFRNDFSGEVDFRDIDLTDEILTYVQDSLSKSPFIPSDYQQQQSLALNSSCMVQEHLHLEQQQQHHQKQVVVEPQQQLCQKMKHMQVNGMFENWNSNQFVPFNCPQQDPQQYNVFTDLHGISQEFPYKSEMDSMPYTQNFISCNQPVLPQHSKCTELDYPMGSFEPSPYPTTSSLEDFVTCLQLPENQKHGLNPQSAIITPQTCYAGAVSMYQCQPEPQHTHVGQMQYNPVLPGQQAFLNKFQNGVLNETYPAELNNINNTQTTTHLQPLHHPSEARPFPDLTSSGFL
# Summary of the method: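 Steps: seed HepG2-AhR-luc cells; allow 5 h at 37C; pin-transfer test compound or vehicle; incubate 24 h at 37C; add viability dye (30 min, 37C) and read fluorescence; add luciferase substrate (30 min, RT) and read luminescence.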
# [2] = qHTS assay to identify small molecule that activate the aryl hydrocarbon receptor (AhR) signaling pathway - cell viability counter screen (AID 743086); note: nearly all actives have a fitted effect of over 45% in size; note: potency is the fitted concentration of half-maximal effect
# Summary of the method: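 HepG2-AhR-luc (HG2L7.5c1) cells, 4000/well, treated 24 h at 37 C with compound; viability measured as CellTiter-Fluor fluorescence after 30 min in the same wells as the luciferase read.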
# [3] = qHTS assay to identify small molecule antagonists of the peroxisome proliferator-activated receptor gamma (PPARg) signaling pathway - cell viability counter screen (AID 743194); note: nearly all actives have a fitted effect of over 55% in size; note: potency is the fitted concentration of half-maximal effect
# Summary of the method: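 Cytotoxicity counter screen in PPARg-bla HEK293H cells, same wells as reporter assay. Compounds plus 50 nM rosiglitazone (final) for 17 h at 37 C, then viability read by CellTiter-Glo luminescence.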
# [4] = qHTS assay for small molecule agonists of the antioxidant response element (ARE) signaling pathway - cell viability counter screen (AID 743203; calls by dose curve; note: nearly all actives have a fitted effect of over 55% in size; note: potency is the fitted concentration of half-maximal effect)
# Summary of the method: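 Measured in the same wells as the beta-lactamase ARE reporter, this read-out is CellTiter-Glo luminescence from HepG2 ARE-bla cells given compounds for 16 hrs.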
# [5] = qHTS assay for small molecule activators of the heat shock response signaling pathway - cell viability counter screen (AID 743209); note: nearly all actives have a fitted effect of over 50% in size; note: potency is the fitted concentration of half-maximal effect
# Summary of the method: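 Same-well multiplex: after 2.5 h room-temperature incubation with LiveBLAzer B/G substrate and fluorescence reading, CellTiter-Glo reagent was added to HSE-bla HeLa cells that had received compound for 5 h at 37 C; luminescence read after 30 min.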
# [6] = qHTS assay to identify small molecule agonists of the peroxisome proliferator-activated receptor delta (PPARd) signaling pathway - cell viability counter screen (AID 743211); note: nearly all actives have a fitted effect of over 55% in size; note: potency is the fitted concentration of half-maximal effect
# Summary of the method: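 Viability of GeneBLAzer PPARd UAS-bla HEK293H cells was assessed after 17 h compound incubation at 37C, using CellTiter-Glo reagent added after the reporter read and luminescence recorded 30 min later.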
# [7] = qHTS assay to identify small molecule antagonists of the peroxisome proliferator-activated receptor delta (PPARd) signaling pathway - cell viability counter screen (AID 743213); note: nearly all actives have a fitted effect of over 50% in size; note: potency is the fitted concentration of half-maximal effect
# Summary of the method: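 HEK293H PPARd UAS-bla cells, 5 h pre-incubation, compound + L165041 300 nM final, 17 h 37 C; B/G FRET substrate 2 h RT; then CellTiter-Glo 30 min RT, luminescence.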
# [8] = biological target: Bile acid receptor (Homo sapiens) (UniProt Q96RI1); test: qHTS assay to identify small molecule antagonists of the farnesoid-X-receptor (FXR) signaling pathway (AID 743217; active = well fitted inhibition curve with a large enough effect in the signal ratio in the repeat runs, not every such curve was filed as active; the % refers to the signal ratio; note: potency is the fitted concentration of half-maximal effect)
# Chain of Bile acid receptor (Homo sapiens) (Q96RI1 whole entry, looked up): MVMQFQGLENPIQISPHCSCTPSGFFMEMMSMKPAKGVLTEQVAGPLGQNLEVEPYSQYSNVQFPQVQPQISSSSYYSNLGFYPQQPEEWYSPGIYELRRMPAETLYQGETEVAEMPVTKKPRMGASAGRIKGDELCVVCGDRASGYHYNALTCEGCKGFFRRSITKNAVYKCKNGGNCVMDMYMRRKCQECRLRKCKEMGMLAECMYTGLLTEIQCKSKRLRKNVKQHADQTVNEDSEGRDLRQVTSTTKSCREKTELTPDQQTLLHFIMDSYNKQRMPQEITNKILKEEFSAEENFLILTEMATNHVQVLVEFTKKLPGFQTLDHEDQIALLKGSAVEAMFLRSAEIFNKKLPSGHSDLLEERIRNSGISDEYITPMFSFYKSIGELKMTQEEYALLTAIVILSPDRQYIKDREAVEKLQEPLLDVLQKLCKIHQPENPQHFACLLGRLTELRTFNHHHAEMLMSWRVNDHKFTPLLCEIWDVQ
# Summary of the method: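 FRET fluorescence after 2 h room-temperature LiveBLAzer loading gives the readout. Prior step: FXR-bla HEK 293T cells, seeded and incubated 5 h, received test compounds plus 50 uM final CDCA for 16 h at 37 °C.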
# [9] = biological target: Bile acid receptor (Homo sapiens) (UniProt Q96RI1); test: qHTS assay to identify small molecule agonists of the farnesoid-X-receptor (FXR) signaling pathway (AID 743220; active = well fitted activation curve with a large enough effect in the signal ratio in the repeat runs, not every such curve was filed as active; the % refers to the signal ratio; note: potency is the fitted concentration of half-maximal effect)
# Summary of the method: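 FXR-UAS-bla HEK 293T cells carrying a UAS-driven beta-lactamase reporter were plated for 5 h at 37C/5% CO2, then exposed to DMSO-dissolved Tox21 10K compounds for 16 h at 37C. A LiveBLAzer B/G FRET substrate was loaded for 2 h at room temperature before fluorescence reading.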
# [10] = qHTS assay to identify small molecule antagonists of the farnesoid-X-receptor (FXR) signaling pathway - cell viability counter screen (AID 743221; active = well fitted cell-killing curve with a large enough effect in the repeat runs, not every such curve was filed as active; note: nearly all actives have a fitted effect of over 50% in size; note: potency is the fitted concentration of half-maximal effect)
# Summary of the method: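 Quantitative HTS of the Tox21 10K library run in parallel with the beta-lactamase reporter read. HEK 293T cells carrying a UAS-driven bla reporter got compound and 50 uM CDCA (final) for 16 h; ATP-based luminescence followed.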
# [11] = qHTS assay to identify small molecule agonists of the vitamin D receptor (VDR) signaling pathway - cell viability counter screen (AID 743224); note: nearly all actives have a fitted effect of over 50% in size; note: potency is the fitted concentration of half-maximal effect
# Summary of the method: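 In parallel with the bla FRET readout, cytotoxicity toward VDR-bla cells after 16 h compound exposure was assessed by CellTiter-Glo, with luminescence recorded after a 30 min room-temperature incubation.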
# [12] = biological target: Peroxisome proliferator-activated receptor delta (Homo sapiens) (UniProt Q03181); test: qHTS assay to identify small molecule agonists of the peroxisome proliferator-activated receptor delta (PPARd) signaling pathway (AID 743212; calls by dose curve)
# Chain of Peroxisome proliferator-activated receptor delta (Homo sapiens) (Q03181 whole entry, looked up): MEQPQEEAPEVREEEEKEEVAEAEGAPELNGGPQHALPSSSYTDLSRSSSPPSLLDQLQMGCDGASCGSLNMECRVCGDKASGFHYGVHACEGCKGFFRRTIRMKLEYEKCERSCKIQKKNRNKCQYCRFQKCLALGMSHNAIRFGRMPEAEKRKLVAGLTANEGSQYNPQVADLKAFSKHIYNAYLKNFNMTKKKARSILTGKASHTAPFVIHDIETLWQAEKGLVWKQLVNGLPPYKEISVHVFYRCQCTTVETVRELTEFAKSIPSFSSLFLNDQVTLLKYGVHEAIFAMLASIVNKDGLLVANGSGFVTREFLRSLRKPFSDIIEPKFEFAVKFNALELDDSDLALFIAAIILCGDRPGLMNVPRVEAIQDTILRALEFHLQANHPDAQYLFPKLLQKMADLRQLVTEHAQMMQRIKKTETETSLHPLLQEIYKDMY
# Summary of the method: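 Read-out: beta-lactamase FRET fluorescence after 2 h room-temperature incubation with LiveBLAzer B/G substrate. Cells were HEK293H carrying a UAS-bla reporter for PPARd, treated at 37 C with DMSO-dissolved compounds.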
# [13] = biological target: Peroxisome proliferator-activated receptor delta (Homo sapiens) (UniProt Q03181); test: qHTS assay to identify small molecule antagonists of the peroxisome proliferator-activated receptor delta (PPARd) signaling pathway (AID 743215; active = well fitted inhibition curve with a large enough effect in the signal ratio in the repeat runs, not every such curve was filed as active; the % refers to the signal ratio;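 note: cells stimulated with agonist L165041 at 300 nM final during compound exposure; series mostly up to about 62 µM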)
# Summary of the method: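 Fluorescence from cleaved LiveBLAzer B/G FRET substrate (2 h, room temperature) reports PPARd-driven beta-lactamase in HEK293H UAS-bla cells. Cells had been treated 17 h at 37 C with compound plus 300 nM final L165041.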
# [14] = biological target: Vitamin D3 receptor (Homo sapiens) (UniProt P11473); test: qHTS assay to identify small molecule agonists of the vitamin D receptor (VDR) signaling pathway (AID 743222; calls by dose curve)
# Chain of Vitamin D3 receptor (Homo sapiens) (P11473 whole entry, looked up): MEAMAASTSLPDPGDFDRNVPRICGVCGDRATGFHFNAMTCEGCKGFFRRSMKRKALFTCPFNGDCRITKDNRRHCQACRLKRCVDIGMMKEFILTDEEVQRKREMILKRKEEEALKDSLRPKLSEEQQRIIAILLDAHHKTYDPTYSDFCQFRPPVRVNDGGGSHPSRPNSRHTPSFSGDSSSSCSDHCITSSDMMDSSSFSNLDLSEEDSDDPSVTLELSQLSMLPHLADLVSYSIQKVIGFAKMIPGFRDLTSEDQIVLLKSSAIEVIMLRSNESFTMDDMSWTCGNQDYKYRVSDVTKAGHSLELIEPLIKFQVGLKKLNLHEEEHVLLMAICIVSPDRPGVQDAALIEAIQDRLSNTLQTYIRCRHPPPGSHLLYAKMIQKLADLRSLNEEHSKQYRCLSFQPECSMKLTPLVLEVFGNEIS
# Summary of the method: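 Following 4 h attachment at 37C, VDR-bla cells (2,000 per well) received DMSO-dissolved compounds or controls. After 16 h incubation, LiveBLAzer B/G FRET substrate was added and fluorescence read 2 h later at room temperature.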
# [15] = biological target: Vitamin D3 receptor (Homo sapiens) (UniProt P11473); test: qHTS assay to identify small molecule antagonists of the vitamin D receptor (VDR) signaling pathway (AID 743223; active = well fitted inhibition curve with a large enough effect in the signal ratio in the repeat runs, not every such curve was filed as active; the % refers to the signal ratio)
# Summary of the method: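 Fluorescence from LiveBLAzer B/G FRET substrate, read after 2 h at room temperature, reflects beta-lactamase reporter activity in VDR-bla cells treated 16 h at 37C with compounds and agonist 1alpha,25-dihydroxyvitamin D3 (3 nM final).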
# [16] = qHTS assay to identify small molecule agonists of the farnesoid-X-receptor (FXR) signaling pathway - cell viability counter screen (AID 743218); note: nearly all actives have a fitted effect of over 45% in size; note: potency is the fitted concentration of half-maximal effect
# Summary of the method: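 Readout: CellTiter-Glo luminescence, 30 min RT, multiplexed after the FXR-bla FRET reading. HEK 293T FXR-UAS-bla cells received compound 5 h post-plating and were incubated 16 h at 37 C.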
# [17] = biological target: Peroxisome proliferator-activated receptor gamma (Homo sapiens) (UniProt P37231); test: qHTS assay to identify small molecule agonists of the peroxisome proliferator-activated receptor gamma (PPARg) signaling pathway (AID 743094; active = well fitted activation curve with a large enough effect in the signal ratio in the repeat runs, not every such curve was filed as active; the % refers to the signal ratio)
# Chain of Peroxisome proliferator-activated receptor gamma (Homo sapiens) (P37231 whole entry, looked up): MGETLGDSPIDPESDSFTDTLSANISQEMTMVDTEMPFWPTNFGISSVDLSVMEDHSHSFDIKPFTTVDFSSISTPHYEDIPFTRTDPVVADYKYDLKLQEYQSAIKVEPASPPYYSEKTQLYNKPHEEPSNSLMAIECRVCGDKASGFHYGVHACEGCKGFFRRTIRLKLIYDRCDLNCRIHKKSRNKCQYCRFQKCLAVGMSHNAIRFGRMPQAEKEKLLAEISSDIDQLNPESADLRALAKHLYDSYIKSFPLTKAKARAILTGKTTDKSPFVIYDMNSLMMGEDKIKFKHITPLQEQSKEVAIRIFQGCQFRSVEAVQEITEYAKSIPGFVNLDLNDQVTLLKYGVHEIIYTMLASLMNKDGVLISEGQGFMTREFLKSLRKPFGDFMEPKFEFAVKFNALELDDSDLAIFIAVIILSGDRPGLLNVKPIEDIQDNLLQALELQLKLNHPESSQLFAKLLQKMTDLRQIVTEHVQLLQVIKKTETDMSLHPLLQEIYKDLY
# Summary of the method: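 Cell-based bla reporter, HEK293H background, PPARg-driven UAS. Pre-incubation 5 h, 37C, 5% CO2. Compound 17 h, 37C. Substrate 1 h RT; fluorescence.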
# [18] = qHTS assay for small molecule agonists of the antioxidant response element (ARE) signaling pathway (AID 743202; active = well fitted activation curve with a large enough effect in the signal ratio in the repeat runs, not every such curve was filed as active; the % refers to the signal ratio; note: potency is the fitted concentration of half-maximal effect)
# Summary of the method: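 HepG2 ARE-bla reporter line, 2,000 cells/well; 5 h preincubation 37 C/5% CO2; compound (DMSO) 16 h 37 C; B/G FRET substrate 2 h RT; fluorescence intensity.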
# [19] = biological target: Peroxisome proliferator-activated receptor gamma (Homo sapiens) (UniProt P37231); test: qHTS assay to identify small molecule antagonists of the peroxisome proliferator-activated receptor gamma (PPARg) signaling pathway (AID 743191; calls by dose curve; note: series mostly up to about 63 µM; nearly all actives have a fitted effect of over 30% in size)
# Summary of the method: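 GeneBLAzer PPARg UAS-bla HEK293H cells, 5 h post-plating, exposed to compounds 17 h at 37C. LiveBLAzer B/G FRET substrate added for 1 h at room temperature; beta-lactamase reporter read by fluorescence intensity.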
# [20] = qHTS assay for small molecule activators of the heat shock response signaling pathway (AID 743210; active = well fitted activation curve with a large enough effect in the signal ratio in the repeat runs, with a control signal flat, not every such curve was filed as active; the % refers to the signal ratio;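 note: HeLa cells with beta-lactamase reporter driven by heat shock elements; series mostly up to about 63 µM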)
# Summary of the method: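 Beta-lactamase reporter read-out: FRET substrate fluorescence after 2.5 h at RT, following 5 h compound treatment at 37 C of HeLa cells carrying HSE-driven bla reporter; quantitative HTS format.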
SMILES,Potency [1],Potency [2],Potency [3],Potency [4],Potency [5],Potency [6],Potency [7],Potency [8],Potency [9],Potency [10],Potency [11],Potency [12],Potency [13],Potency [14],Potency [15],Potency [16],Potency [17],Potency [18],Potency [19],Potency [20]
CC(N=C(NC#N)Nc1ccncc1)C(C)(C)C (configuration not stated),inactive,inactive,inactive,inactive,inactive,inactive,inactive,inactive,inactive,inactive,inactive,–,–,–,–,–,–,–,–,–
CN1CCN(Cc2cc(-c3ccc4[nH]c(=O)oc4c3)co2)[C@@H](c2ccc(F)cc2)C1,inactive,52.4 µM (active),–,–,inactive,–,–,inactive,inactive,inactive,–,inactive,inactive,inactive,inactive,–,–,–,–,–
Nc1cc(Cl)c(O)c(Cl)c1,61.1 µM (active),inactive,–,inactive,inactive,inactive,inactive,–,–,inactive,inactive,–,–,–,–,inactive,–,–,–,–
CC1(C)[C@@H](O)CC[C@]2(C)[C@H]3C(=O)C=C4[C@@H]5C[C@@](C)(C(=O)O)CC[C@]5(C)CC[C@@]4(C)[C@]3(C)CC[C@@H]12,inactive,inactive,–,–,48.4 µM (active),38.5 µM (active),–,–,–,–,–,–,–,–,–,–,inactive,–,–,–
C/C=C/C=C/COC(=O)C(C)C,inactive,inactive,–,–,–,inactive,inactive,inactive,–,inactive,inactive,inactive,inactive,–,inactive,inactive,–,61.1 µM (active),–,–
Cc1cc(=O)oc2cc(O)cc(O)c12,15.4 µM (active),inactive,inactive,–,inactive,inactive,–,inactive,–,inactive,inactive,–,–,–,–,inactive,–,–,–,–
CCCCCCCCCCCCOC(=O)c1ccc(O)cc1,inactive,inactive,–,61.6 µM (active),–,34.9 µM (active),inactive,44 µM (active),–,–,–,inactive,inactive,inactive,inactive,49.3 µM (active),inactive,–,–,–
O=C(O)c1cccc(C(F)(F)F)c1,inactive,–,inactive,inactive,inactive,inactive,inactive,–,–,inactive,inactive,inactive,inactive,inactive,–,inactive,inactive,inactive,inactive,inactive
Cc1c2ccccc2c(C)c2c1ccc1ccccc12,8.55 µM (active) and 21.7 µM (active),60.5 µM (active) and 48.6 µM (active),49 µM (active),–,–,48.5 µM (active) and 38.9 µM (active),21.9 µM (active),–,48.5 µM (active),43.6 µM (active),43.2 µM (active) and 27.5 µM (active),–,–,–,–,21.9 µM (active),–,–,–,–
COc1cccc2c1C(=O)c1c(O)c3c(c(O)c1C2=O)C[C@@](O)(C(C)=O)C[C@@H]3O[C@H]1C[C@H](N)[C@H](O)[C@H](C)O1,2.45 µM (active),5.96 µM (active) and 24.5 µM (active),34.9 µM (active) and 33.5 µM (active),8.69 µM (active) and 13.3 µM (active),–,24.7 µM (active) and 33.5 µM (active),43.9 µM (active),–,–,55.3 µM (active) and inactive,34.9 µM (active),–,–,–,–,55.3 µM (active) and 2.4 nM (active),–,–,–,–
O=C(Oc1ccccc1)Oc1ccccc1,inactive,–,inactive,inactive,inactive,inactive,–,inactive,inactive,inactive,–,inactive,–,–,inactive,–,inactive,inactive,inactive,–
CC(C)(C)NSc1nc2ccccc2s1,27.8 µM (active),inactive,inactive,inactive,–,inactive,inactive,–,–,inactive,inactive,inactive,–,inactive,–,–,–,27.8 µM (active),inactive,–
Cc1ccc(-c2ccccc2)cc1,inactive,–,inactive,–,inactive,inactive,inactive,–,–,inactive,inactive,inactive,inactive,inactive,–,inactive,inactive,inactive,inactive,inactive

# Reference: PubChem BioAssay (Tox21)
